According to PubChem BioAssay AID1159580 (chemical genetic matrix, 2015):
Among all 5,500 compounds or so, about 2,000 (36%) were called active. Roughly 18% stayed inconclusive and do not appear here. The list shows a part of the results. Unmarked numbers belong to inactive results. Cut-off read from the data, not from the text of the source: active = normalized growth mostly below about 0.91 (no sharp cut-off); inconclusive = no clear call, values can overlap the other calls; inactive = mostly above about 0.92.

Test: chemical genetic growth profiling, strain panel (AID 1159580);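 note: tested at 20 µM; growth read once vehicle control cultures reached saturation at 30 °C; 1 = growth at the plate median or of vehicle wells; lower values mean less growth of the strain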
Settings: growth OD

COc1ccc(-c2cc(=O)c3ccccc3o2)cc1
normalized growth (S. cerevisiae deletion strains, locus YJR066W, strain TOR1, stronger effect = lower value): 0.873
normalized growth (S. cerevisiae deletion strains, locus YKL009W, strain mrt4, stronger effect = lower value): 0.824 (active)
normalized growth (S. cerevisiae deletion strains, locus YKL068W, stronger effect = lower value): 0.93 (active)
normalized growth (S. cerevisiae deletion strains, locus YKL085W, strain MDH1 (second series), stronger effect = lower value): 0.914 (active)
normalized growth (S. cerevisiae deletion strains, locus YKL085W, strain MDH1, stronger effect = lower value): 0.914 (active)
normalized growth (S. cerevisiae deletion strains, locus YKL160W, strain elf1, stronger effect = lower value): 0.742 (active)
normalized growth (S. cerevisiae deletion strains, locus YKR001C, strain vps1, stronger effect = lower value): 0.354 (active)
normalized growth (S. cerevisiae deletion strains, locus YKR026C, strain gcn3, stronger effect = lower value): 0.92 (active)
normalized growth (S. cerevisiae deletion strains, locus YKR091W, strain srl3, stronger effect = lower value): 0.93 (active)
normalized growth (S. cerevisiae deletion strains, locus YLL001W, strain dnm1, stronger effect = lower value): 0.763 (active)
normalized growth (S. cerevisiae deletion strains, locus YLL026W, stronger effect = lower value): 0.9 (active)
normalized growth (S. cerevisiae deletion strains, locus YLL041C, strain sdh2, stronger effect = lower value): 0.927 (active)
normalized growth (S. cerevisiae deletion strains, locus YLR027C, strain aat2, stronger effect = lower value): 0.84 (active)
normalized growth (S. cerevisiae deletion strains, locus YLR039C, strain RIC1, stronger effect = lower value): 0.405 (active)
normalized growth (S. cerevisiae deletion strains, locus YLR058C, strain SHM2, stronger effect = lower value): 0.741 (active)
normalized growth (S. cerevisiae deletion strains, locus YLR102C, strain apc9, stronger effect = lower value): 0.916 (active)
normalized growth (S. cerevisiae deletion strains, locus YLR113W, strain HOG1, stronger effect = lower value): 1.06
normalized growth (S. cerevisiae deletion strains, locus YLR221C, strain rsa3, stronger effect = lower value): 0.749 (active)
normalized growth (S. cerevisiae deletion strains, locus YLR258W, strain gsy2, stronger effect = lower value): 0.823 (active)
normalized growth (S. cerevisiae deletion strains, locus YLR262C, strain YPT6 (second series), stronger effect = lower value): 0.538 (active)
normalized growth (S. cerevisiae deletion strains, locus YLR262C, strain YPT6, stronger effect = lower value): 0.406 (active)
normalized growth (S. cerevisiae deletion strains, locus YLR268W, strain sec22, stronger effect = lower value): 0.727 (active)
normalized growth (S. cerevisiae deletion strains, locus YLR320W, strain mms22, stronger effect = lower value): 0.449 (active)
normalized growth (S. cerevisiae deletion strains, locus YLR330W, strain CHS5, stronger effect = lower value): 0.659 (active)
normalized growth (S. cerevisiae deletion strains, locus YLR342W, strain FKS1 (second series), stronger effect = lower value): 0.512 (active)
normalized growth (S. cerevisiae deletion strains, locus YLR342W, strain FKS1, stronger effect = lower value): 0.861 (active)
normalized growth (S. cerevisiae deletion strains, locus YLR357W, strain rsc2, stronger effect = lower value): 1.03
normalized growth (S. cerevisiae deletion strains, locus YLR370C, strain arc18, stronger effect = lower value): 0.922
normalized growth (S. cerevisiae deletion strains, locus YLR371W, strain rom2, stronger effect = lower value): 0.834 (active)
normalized growth (S. cerevisiae deletion strains, locus YLR384C, strain iki3, stronger effect = lower value): 0.916 (active)
normalized growth (S. cerevisiae deletion strains, locus YLR418C, strain cdc73, stronger effect = lower value): 0.612 (active)
normalized growth (S. cerevisiae deletion strains, locus YML016C, strain PPZ1, stronger effect = lower value): 0.89 (active)
normalized growth (S. cerevisiae deletion strains, locus YML032C, strain rad52, stronger effect = lower value): 0.697 (active)
normalized growth (S. cerevisiae deletion strains, locus YML120C, strain ndi1, stronger effect = lower value): 0.785 (active)
normalized growth (S. cerevisiae deletion strains, locus YML124C, strain tub3, stronger effect = lower value): 0.922 (active)
normalized growth (S. cerevisiae deletion strains, locus YMR058W, strain fet3, stronger effect = lower value): 0.804 (active)
normalized growth (S. cerevisiae deletion strains, locus YMR078C, strain ctf18, stronger effect = lower value): 0.753 (active)
normalized growth (S. cerevisiae deletion strains, locus YMR125W, strain sto1, stronger effect = lower value): 0.932
normalized growth (S. cerevisiae deletion strains, locus YMR129W, stronger effect = lower value): 0.92 (active)
normalized growth (S. cerevisiae deletion strains, locus YMR205C, strain PFK2, stronger effect = lower value): 0.668 (active)
normalized growth (S. cerevisiae deletion strains, locus YMR223W, strain ubp8, stronger effect = lower value): 0.784 (active)
normalized growth (S. cerevisiae deletion strains, locus YMR231W, strain pep5, stronger effect = lower value): 0.921 (active)
normalized growth (S. cerevisiae deletion strains, locus YMR307W, strain GAS1, stronger effect = lower value): 0.397 (active)
normalized growth (S. cerevisiae deletion strains, locus YNL067W, strain RPL9B, stronger effect = lower value): 0.688 (active)
normalized growth (S. cerevisiae deletion strains, locus YNL071W, strain lat1, stronger effect = lower value): 0.48 (active)
normalized growth (S. cerevisiae deletion strains, locus YNL153C, strain GIM3, stronger effect = lower value): 0.615 (active)
normalized growth (S. cerevisiae deletion strains, locus YNL183C, strain NPR1, stronger effect = lower value): 0.874
normalized growth (S. cerevisiae deletion strains, locus YNL209W, strain ssb2, stronger effect = lower value): 0.873 (active)
normalized growth (S. cerevisiae deletion strains, locus YNL233W, strain BNI4, stronger effect = lower value): 0.629 (active)
normalized growth (S. cerevisiae deletion strains, locus YNL248C, strain rpa49, stronger effect = lower value): 0.833 (active)
normalized growth (S. cerevisiae deletion strains, locus YNL250W, strain rad50, stronger effect = lower value): 0.921
normalized growth (S. cerevisiae deletion strains, locus YNL271C, strain bni1, stronger effect = lower value): 0.884 (active)
normalized growth (S. cerevisiae deletion strains, locus YNL298W, strain CLA4, stronger effect = lower value): 0.881 (active)
normalized growth (S. cerevisiae deletion strains, locus YNL307C, strain MCK1, stronger effect = lower value): 0.136 (active)
normalized growth (S. cerevisiae deletion strains, locus YNL322C, strain KRE1 (second series), stronger effect = lower value): 0.902 (active)
normalized growth (S. cerevisiae deletion strains, locus YNL322C, strain KRE1, stronger effect = lower value): 0.792 (active)
normalized growth (S. cerevisiae deletion strains, locus YNR049C, strain mso1, stronger effect = lower value): 0.914 (active)
normalized growth (S. cerevisiae deletion strains, locus YNR052C, strain pop2, stronger effect = lower value): 0.853 (active)
normalized growth (S. cerevisiae deletion strains, locus YOL012C, strain htz1): 0.926
normalized growth (S. cerevisiae deletion strains, locus YOL147C, strain pex11, stronger effect = lower value): 0.819 (active)
normalized growth (S. cerevisiae deletion strains, locus YOR001W, strain rrp6, stronger effect = lower value): 0.809 (active)
normalized growth (S. cerevisiae deletion strains, locus YOR061W, strain CKA2, stronger effect = lower value): 0.851 (active)
normalized growth (S. cerevisiae deletion strains, locus YOR069W, strain VPS5, stronger effect = lower value): 0.729 (active)
normalized growth (S. cerevisiae deletion strains, locus YOR070C, strain gyp1, stronger effect = lower value): 0.818 (active)
normalized growth (S. cerevisiae deletion strains, locus YOR080W, strain dia2, stronger effect = lower value): 0.906 (active)
normalized growth (S. cerevisiae deletion strains, locus YOR083W, strain WHI5, stronger effect = lower value): 0.71 (active)
normalized growth (S. cerevisiae deletion strains, locus YOR106W, strain vam3, stronger effect = lower value): 0.733 (active)
normalized growth (S. cerevisiae deletion strains, locus YOR136W, strain idh2, stronger effect = lower value): 0.895 (active)
normalized growth (S. cerevisiae deletion strains, locus YOR144C, strain elg1, stronger effect = lower value): 0.911 (active)
normalized growth (S. cerevisiae deletion strains, locus YOR184W, strain ser1, stronger effect = lower value): 0.474 (active)
normalized growth (S. cerevisiae deletion strains, locus YOR231W, strain MKK1, stronger effect = lower value): 0.991
normalized growth (S. cerevisiae deletion strains, locus YOR265W, strain rbl2, stronger effect = lower value): 0.879 (active)
normalized growth (S. cerevisiae deletion strains, locus YOR270C, strain vph1, stronger effect = lower value): 0.328 (active)
normalized growth (S. cerevisiae deletion strains, locus YOR290C, strain snf2, stronger effect = lower value): 0.689 (active)
normalized growth (S. cerevisiae deletion strains, locus YOR316C, strain cot1, stronger effect = lower value): 0.925
normalized growth (S. cerevisiae deletion strains, locus YPL051W, strain arl3, stronger effect = lower value): 0.674 (active)
normalized growth (S. cerevisiae deletion strains, locus YPL078C, strain atp4, stronger effect = lower value): 0.695 (active)
normalized growth (S. cerevisiae deletion strains, locus YPL106C, strain sse1, stronger effect = lower value): 1.05
normalized growth (S. cerevisiae deletion strains, locus YPL240C, strain hsp82, stronger effect = lower value): 0.893 (active)
normalized growth (S. cerevisiae deletion strains, locus YPL241C, strain CIN2, stronger effect = lower value): 0.839 (active)
normalized growth (S. cerevisiae deletion strains, locus YPL256C, strain CLN2, stronger effect = lower value): 1.02
normalized growth (S. cerevisiae deletion strains, locus YPR119W, strain clb2, stronger effect = lower value): 0.93 (active)
normalized growth (S. cerevisiae deletion strains, locus YPR141C, strain kar3, stronger effect = lower value): 0.94
normalized growth (S. cerevisiae deletion strains, locus YPR163C, strain tif3, stronger effect = lower value): 0.543 (active)
normalized growth (S. cerevisiae deletion strains, locus YPR167C, strain met16, stronger effect = lower value): 0.727 (active)
normalized growth (S. cerevisiae deletion strains, strain wtn01, stronger effect = lower value): 0.816 (active)
normalized growth (S. cerevisiae strains, strain wild type, stronger effect = lower value): 0.682 (active)
